Source: PubChem BioAssay (NCI)
“And” between values parts separate entries of the source, which are not always exact repeats. Equal values may be shown once. About 83,000 compounds went through this panel and 20% of them were active in at least one assay; those are over-represented in the sample as a whole.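 For each line, cells grew in 96-well plates with the test compound present at a single concentration for 48 hours.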 The source made the active and inactive calls. The calls were made as follows: active = growth percent below 10; inactive = the rest.

Tests used:
Assay in all cases: NCI-60 one-dose screen, 48 h (100 = growth as untreated, 0 = no growth, -100 = all killed)
Settings in all cases: 10 µM unless noted
T-47D breast = test system: T-47D breast
BT-549 breast = test system: BT-549 breast
MDA-MB-435 melanoma = test system: MDA-MB-435 melanoma
SW-620 colon = test system: SW-620 colon
MCF7 breast = test system: MCF7 breast
HCT-116 colon = test system: HCT-116 colon
HCC-2998 colon = test system: HCC-2998 colon
KM12 colon = test system: KM12 colon

SMILES | growth (T-47D breast) | growth (BT-549 breast) | growth (MDA-MB-435 melanoma) | growth (SW-620 colon) | growth (MCF7 breast) | growth (HCT-116 colon) | growth (HCC-2998 colon) | growth (KM12 colon)
Cc1ccc(NC(=O)N/C(N)=N/c2nc(=O)c3ccccc3s2)cc1 | 109% (inactive) | 86.4% (inactive) | 87.5% (inactive) | 92.7% (inactive) | 84.9% (inactive) | 94.1% (inactive) | 102% (inactive) | 103% (inactive)
Cc1ccc(/C=C(\C#N)c2cc3ccccc3[nH]2)cc1 | 36.1% (inactive) | 56.9% (inactive) | -5.1% (active) | 16.4% (inactive) | 22.4% (inactive) | 32.5% (inactive) | 65.9% (inactive) | 31.7% (inactive)
O=C1OCC2=C1C(c1cccc(C(F)(F)F)c1)c1cc3c(cc1N2CCO)CCC3 (stereo not drawn) | 75% (inactive) | 22% (inactive) | -44.3% (active) | 24% (inactive) | 16.3% (inactive) | 4.17% (active) | 11.2% (inactive) | 4.92% (active)
O=C(/C=C/c1ccc(Cl)s1)c1ccc(Cl)s1 | 88.8% (inactive) and 96.9% (inactive) | 103% (inactive) | 87.8% (inactive) | 99.7% (inactive) and 95.2% (inactive) | 59.3% (inactive) and 60.5% (inactive) | 68.2% (inactive) and 85.8% (inactive) | 98.8% (inactive) and 102% (inactive) | 89% (inactive) and 95.9% (inactive)
Clc1cccc(Nc2ncnc3ccc(-c4cncc(-n5cnnn5)c4)cc23)c1 | 44.8% (inactive) | 44.9% (inactive) | 89.8% (inactive) | 96.8% (inactive) | 67.7% (inactive) | 38.1% (inactive) | 93.6% (inactive) | 91.4% (inactive)
N=C(N)SCc1c2ccccc2c(CSC(=N)N)c2ccccc12 | 71.5% (inactive) | 102% (inactive) | 74% (inactive) | 43.1% (inactive) | 38.3% (inactive) | 40.4% (inactive) | 79.5% (inactive) | 59.7% (inactive)
COCCn1cc(-c2nc(-c3cn(CCOC)c4ncccc34)cs2)c2ccccc21 | -3.64% (active) | 77.7% (inactive) | 108% (inactive) | 115% (inactive) | 10.5% (inactive) | 79.9% (inactive) | 42.2% (inactive) | 21.1% (inactive)
COc1ccc(/C=C(\C#N)c2cc3ccccc3[nH]2)cc1 | 28.3% (inactive) | 40.9% (inactive) | -32.6% (active) | 9.82% (active) | 13.3% (inactive) | 12.5% (inactive) | 39% (inactive) | 20.4% (inactive)
Nc1nc2c(s1)CCc1cn(S(=O)(=O)c3ccccc3)cc1-2 | 81.6% (inactive) and 111% (inactive) | 84% (inactive) and 109% (inactive) | 91.1% (inactive) and 107% (inactive) | 99.7% (inactive) and 99.3% (inactive) | 93.4% (inactive) and 94.3% (inactive) | 84.5% (inactive) and 100% (inactive) | 111% (inactive) and 106% (inactive) | 94.6% (inactive) and 108% (inactive)
COc1ccc(-c2ccccc2)cc1-c1c(Nc2cc(Cl)cc(Cl)c2O)c(=O)c1=O | -8.93% (active) | 19.7% (inactive) | -4.35% (active) | 17.5% (inactive) | 5.24% (active) | 11.2% (inactive) | 13.8% (inactive) | 7.85% (active)
CCCCCCCCCCCCC[C@H](O)C[C@H](O)[C@H](C)N | 122% [1.25 µM] (inactive) | 107% [1.25 µM] (inactive) | 116% [1.25 µM] (inactive) | 99.9% [1.25 µM] (inactive) | 104% [1.25 µM] (inactive) | 83.1% [1.25 µM] (inactive) | 26.7% [1.25 µM] (inactive) | 116% [1.25 µM] (inactive)
Cc1nc2cccc(NCCCCC(=O)NO)c2c(=O)n1-c1ccccc1 | 54.5% (inactive) | 86.8% (inactive) | 53.8% (inactive) | 47.5% (inactive) | 57.9% (inactive) | 27.3% (inactive) | 82% (inactive) | 73.8% (inactive)
ON=C1CCCCCCCC1 | 97.7% (inactive) and 99.2% (inactive) | 110% (inactive) and 101% (inactive) | 103% (inactive) and 113% (inactive) | 108% (inactive) and 105% (inactive) | 98.9% (inactive) and 91.3% (inactive) | 105% (inactive) and 104% (inactive) | 100% (inactive) and 103% (inactive) | 97% (inactive) and 97.8% (inactive)
O=C1OCC2=C1C(c1cccc(C(F)(F)F)c1)c1cc3c(cc1N2CCO)OCCO3 (stereo not drawn) | 51% (inactive) | 41.7% (inactive) | -41.1% (active) | 24.5% (inactive) | 23.1% (inactive) | 10.3% (inactive) | 8.81% (active) | 16.9% (inactive)
COc1c(NC=O)c2c(c([N+](=O)[O-])c1OC)C(=O)OC2 | 109% (inactive) and 93.1% (inactive) | 94.4% (inactive) | 115% (inactive) and 101% (inactive) | 109% (inactive) and 103% (inactive) | 97.2% (inactive) and 89.6% (inactive) | 108% (inactive) and 106% (inactive) | 105% (inactive) and 89.9% (inactive) | 109% (inactive) and 102% (inactive)
CN(C)c1ccc2nc3ccc(=O)cc-3sc2c1 | 28% (inactive) and 38.8% (inactive) | 52.5% (inactive) and 47.1% (inactive) | 40.7% (inactive) and -65.2% (active) | 31.9% (inactive) and 47.4% (inactive) | -1.53% (active) and 1.73% (active) | 2.57% (active) and 9.4% (active) | 18.1% (inactive) and 39.7% (inactive) | 30.4% (inactive) and 32.8% (inactive)
CCCCCCCCCCCCCCCC(=O)O[C@@H]1[C@@H](O)[C@@H](O)C([C@H](NC(=O)[C@@H]2C[C@@H](CCC)CN2C)[C@H](C)Cl)O[C@@H]1SC (stereo partly drawn) | 96.1% (inactive) | 99.4% (inactive) | 107% (inactive) | 114% (inactive) | 102% (inactive) | 103% (inactive) | 115% (inactive) | 101% (inactive)
NC(N)=NC(N)=NCCCc1ccco1 | 106% (inactive) | 115% (inactive) | 110% (inactive) | 94.5% (inactive) | 106% (inactive) | 108% (inactive) | 106% (inactive) | 101% (inactive)
C=C1C(=O)O[C@H]2[C@H]1CC/C(COC(=O)NCc1ccc(Cn3c(=O)sn(CCCI)c3=O)cc1)=C\CC[C@@]1(C)O[C@@H]21 | 8.47% (active) | 40.8% (inactive) | 17.5% (inactive) | -42.9% (active) | 4.45% (active) | -52% (active) | 104% (inactive) | 100% (inactive)
CCCNNC(=O)/C=C/c1ccc(CNCCc2c(C)[nH]c3ccccc23)cc1 | -7.33% [2.5 µM] (active) | 62.2% [2.5 µM] (inactive) | 14% [2.5 µM] (inactive) | 10.7% [2.5 µM] (inactive) | 24.2% [2.5 µM] (inactive) | 0.525% [2.5 µM] (active) | 13.3% [2.5 µM] (inactive) | 28.8% [2.5 µM] (inactive)
CCOC(=O)N(O)c1ccc(/C=C/c2ccccc2)cc1 | 11.2% (inactive) and 5.56% (active) | 78.1% (inactive) and 69.9% (inactive) | 84.6% (inactive) and 84.1% (inactive) | 60.2% (inactive) and 46.6% (inactive) | 8.37% (active) and 10.4% (inactive) | 11.2% (inactive) and 17.6% (inactive) | 59.3% (inactive) and 66.4% (inactive) | 78.5% (inactive) and 64.9% (inactive)
Brc1ccc(/C=C(/C2=NCCN2)n2ccc3ccccc32)cc1 | 53.1% (inactive) | 80.3% (inactive) | 58.2% (inactive) | 71.8% (inactive) | 30.2% (inactive) | 52.9% (inactive) | 48.5% (inactive) | 80.4% (inactive)
COc1c(F)cc(-n2c(C(=O)N3CC(F)C3)cc3cccnc32)cc1F | 89.5% (inactive) | 97.2% (inactive) | 116% (inactive) | 104% (inactive) | 105% (inactive) | 95.9% (inactive) | 99.7% (inactive) | 98.8% (inactive)
C=C(C)[C@@H]1CC[C@]2(C(=O)N3CCN(C)CC3)CC[C@]3(C)[C@H](CC[C@@H]4[C@@]5(C)CC(CCCNC(C)=O)(CCCNC(C)=O)[C@H](OC(C)=O)C(C)(C)[C@@H]5CC[C@]43C)[C@@H]12 | 89.9% (inactive) | 104% (inactive) | 94.4% (inactive) | 99.2% (inactive) | 89.1% (inactive) | 90.7% (inactive) | 106% (inactive) | 107% (inactive)
CCOc1ccc(N2C(N)=NC(N)=NC2(C)C)cc1 | 38% (inactive) and 86% (inactive) | 59.6% (inactive) and 83.4% (inactive) | -42.8% (active) and 82.7% (inactive) | 16.2% (inactive) and 75.8% (inactive) | 6.3% (active) and 88.3% (inactive) | 21.4% (inactive) and 63.1% (inactive) | 40.2% (inactive) and 112% (inactive) | 25.1% (inactive) and 95.6% (inactive)
CC12OC(CC(O)C1O)n1c3ccccc3c3c4c(c5c6ccccc6n2c5c31)C(=O)N(CCN1CCOCC1)C4=O (stereo not drawn) | -5.19% (active) | 22.6% (inactive) | 21.7% (inactive) | 16% (inactive) | 4.28% (active) | 14.1% (inactive) | 6.48% (active) | 14.6% (inactive)
